Measurements reported in PubChem BioAssay (NCI).
Compounds without any hit were thinned out: in the full panel of roughly 79,000, 15% have a hit. A number with no mark means an inactive call. Active and inactive are the calls of the source. No stated cut-off is given here; in the data, active means growth inhibition above about 70%; inactive means the rest.

Assay: NCI Yeast Anticancer Drug Screen. Data for the mlh1 rad18 strain (AID 175)
Details: S. cerevisiae mlh1 rad18 strain growth inhibition; at 50.0 µM; active compounds read high
Method in brief: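 Growth inhibition of the yeast strain was measured after compound exposure and expressed relative to vehicle-treated controls. The strain carries defined defects in DNA damage repair.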

Row | SMILES | growth inhibition
1 | CCOC(=O)NC(Nc1cccc(F)c1)(C(F)(F)F)C(F)(F)F | 4.9%
2 | N#C/C(=C\c1ccccc1[N+](=O)[O-])C(=O)O | 3.7%
3 | Cc1cc(C)c(NS(=O)(=O)c2ccc(Cl)cc2)cc1C | 90.5% (active)
4 | O=C1c2cc3ccccc3cc2NC(O)c2cccn21 (stereo not given) | 13.2%
5 | C/C=C(\CC)C(C#N)(CCC)C(=O)OCC (stereo not given) | -17.6%
6 | CCN(CC)CC(C)(C)C(=O)/C=C/c1ccc(OC)cc1 | -7.3%
7 | CC1(C)Nc2cc3c(cc2-n2cccc21)oc1ccccc13 | 27.4%
8 | C=CCOc1cc(=O)[nH]c2ccccc12 | 2.9%
9 | c1ccc2oc(-c3ccc4c(c3)OCO4)nc2c1 | -0.2%
10 | CC1(C)OC[C@@H](O)[C@H](C#N)CO1 | -18.1%
11 | O=c1ccn(C2OC(C(O)CO)C(O)C2O)c(=O)[nH]1 (stereo not given) | 9.25%
12 | Brc1ccccc1N=Nc1ccccc1Br | -20.5%
13 | CC(=O)c1cccc(NC(=O)Nc2cccc3ccccc23)c1 | 2.7%
14 | CNc1n[nH]c(-c2ccccc2)n1 | 1.8%
15 | COc1ccc(OC)c(NC(=O)OCc2ccc3c(c2)OCO3)c1 | -4.7%
16 | NC(N)=NC(N)=Nc1cnccn1 | 15.2%
17 | CC1(C)OC2COC(CNCC3OCC4OC(C)(C)OC34)C2O1 (stereo not given) | 4.55%
18 | CCOC(=O)C(Nc1cccc2ccccc12)C(=O)OCC | 25.7%
19 | CCCCN(CCCC)C(=O)C(=O)C(C)C(=O)CC (stereo not given) | 25.7%
20 | COC1=CC(=O)N(C)C(O)C1(C#N)OC1OC(CO)C(O)C(O)C1O (stereo not given) | -40.9%

Row | SMILES | growth inhibition
21 | CC1=CC[C@@H](Br)C(C)(C)[C@]12CC[C@]1(C)O[C@@H]1C2 | -13.6%
22 | Cn1c(=O)c2c(nc3sc4nc5ccccc5nc4n32)n(C)c1=O | 13.1%
23 | CC(C)/C(Cl)=N/OC(=O)Nc1ccc(Cl)c(Cl)c1 | 82.8% (active)
24 | O=C(C=C(C(F)(F)F)C(F)(F)F)/C=C/c1ccccc1 | 99.4% (active)
25 | C/C=C(\C(=C\C)c1ccc(OC(=O)c2ccccc2)c(C2CCCCC2)c1)c1ccc(O)c(C2CCCCC2)c1 | 45.8%
26 | NC(=O)c1ccccc1OC(=O)Nc1ccccc1 | 10.8%
27 | CCOC(=O)NN(C/C(Cl)=C/Cl)C/C(Cl)=C/Cl | -5.55%
28 | CN(C)C(=S)/N=c1\ssc(=S)n1C1CCCCC1 | -11.5%
29 | Cc1cc2c(cc1[N+](=O)[O-])OCCO2 | 8.55%
30 | O=C(/C=C/c1ccccc1)NCCC1(O)C(=O)Nc2ccccc21 (stereo not given) | -15.5%
31 | CCCCCCC1OCC(CC)(CC)CO1 | 26.4%
32 | CC(=O)Nc1ccc(Cc2ccc(O)cc2)cc1 | -1.45%
33 | Clc1ccc(C(CI)c2ccccc2Cl)cc1 (stereo not given) | 6.05%
34 | C=CCCC(=O)OC(C)(C)C | 1.95%
35 | C[N+]1=CN(c2ccc(Cl)cc2)Cc2cc(Cl)ccc21 | 34%
36 | CCCCC(CC)CCC(O)CC(C)C (stereo not given) | 5.25%
37 | O=C1CCCC(=O)N1CCCO | 6.5%
38 | O=C1CCCCc2cccc(O)c21 | 2.1%
39 | COc1ccc2c(c1)C1(C)CCCC(C)(C(N)=O)C1CC2 (stereo not given) | -24.7%
40 | Cc1cn(C2CC(C)N(CCO)O2)c(=O)[nH]c1=O (stereo not given) | -74.2%
